Experimental data as given in PubChem BioAssay AID1347416 (National Center for Advancing Translational Sciences (NCATS), 2020).
The campaign covered roughly 4,100 compounds. About 1,600 (39%) were called active. Another 25% or so got no clear call; they are omitted. Calls follow the shape of the dose curve; as a rule, active = well fitted inhibition curve with a large enough effect; inconclusive = small, poorly fitted or top-dose-only effect; inactive = no such curve, though single readings can be large or run the other way. The list shows a part of the results.

Experiment: qHTS Validation assay for Inhibitors of Plasmodium falciparum Dd2 growth in vitro; also: nearly all actives have a fitted effect of over 70% in size
Settings: P. falciparum Dd2 in RBCs, SYBR Green growth, 72 h; series mostly up to 28.7 µM; activity change, negative = inhibition: at the top concentration
From the text: Malaria, a parasitic disease spread to humans through the bite of a Plasmodium infected Anopheles mosquito, continues to be a global health burden affecting millions of people, with an estimated 228 million cases and 405,000 deaths in 2018. Concerns about safety and limitations of current antimalarial treatments strongly emphasize the need to develop new therapeutic options. The scarce number of chemotypes and validated drug targets with efficacy against the liver stage, have hindered development of new antimalarials. To address this, a chemoprophylactic drug discovery effort was conducted through a combined phenotypic high-throughput asexual blood stage and liver stage screen, providing a robust foundation to identify liver-stage active lead chemotypes. Compounds were initially screened against Plasmodium falciparum Dd2 strain parasites using a in vitro SYBRGreen-1 based 72 hr proliferation assay to identify novel chemotypes to advance to liver stage assays. NIH/NCATS Early Translation Branch Assay Submitter (PI): Anton Simeonov Ph.D.
[…] Assay Protocol: PROTOCOL TABLE (as described by Inglese et al., 2007) SEQUENCE No. (e.g., 1, 2, 3, etc.); PARAMETER (e.g., Cells, Incubation, Reagent, etc.); VALUE; DESCRIPTION SEQUENCE, Parameter, Description 1; Reagent; 3 uL complete malaria growth medium, 1536 TC treated Black clear bottom plate 2; Controls; 23 nL positive control artesunate (300 nM final) to column 1; Neutral control DMSO to columns 2-4 3; Compound; 23 nL of compounds in dose response concentration (29 uM to 0.5 nM final) 4; Reagent; 5 uL malaria infected red blood cells (2.5% hematocrit final, 0.3% parasitemia 5; Time; 72 hours at 37C (5% O2, 5% CO2, 90% N2; 95% Rh) 6; Reagent; 2 uL lysis buffer/SYBRGreen-1, 25 sec shake immediately following dispense 7; Time; ~16 hours at 37C (5% O2, 5% CO2, 90% N2; 95% Rh) 8; Detector; EnVision (PerkinElmer) bottom read at 485/14nm excitation and 535/25 nm emission NOTES (numbers refer to sequence above): 1; Complete Malaria Growth Media: 1X RPMI-1640 w/L-glutamine, 5.5g/L Albumax II, 367 uM Hypoxanthine, 25 mM HEPES, 0.25% Sodium Bicarbonate, 35 uM Gentamicin sulfate 2; Controls were added using the Kalypsis Pintool (Wako USA) equipped with 1536 pinhead 3; Compounds were added in a 7-point, titration with a high final concentration of 29 uM by Pintool from seven inter-plate titrations of library plates and two DMSO control plates at the beginning and end (see Yasgar et al., 2008). 4; Red blood cells infected with Plasmodium falciparum Dd2 parasites were used. 6; Lysis buffer: 20 mM Tris-HCl, 10 mM EDTA, 0.16% Saponin, 1.6% Triton-X, 10X SYBR Green. REFERENCE: Inglese J, Shamu CE, Guy RK. 2007. Reporting data from high-throughput screening of small-molecule libraries. Nat Chem Biol. doi:10.1038/nchembio0807-438 Yasgar A, Shinn P, Jadhav A, Auld D, Michael S, Zheng W, Austin CP, Inglese J, Simeonov A. 2008. Compound Management for Quantitative High-Throughput Screening. J Lab Autom 13:79-89. doi:10.1016/j.jala.2007.12.004
% is scaled to controls: 0 for no effect and ±100 for the full control effect; potency is read from the fitted curve at half-maximal effect.

Activity change, negative = inhibition, inactive:
Cc1ccc(C(=O)N2CCc3nc4cc(-c5ccccc5)[nH]n4c(=O)c3C2)cn1 -4.34%
CCCCC(CC)CNC(=O)CCCCCn1c(=O)[nH]c2ccsc2c1=O (stereo not given) -7.19%
Cc1cc2nc(/C=C/c3nc4cc(C)c(C)cc4[nH]3)[nH]c2cc1C -9.37%
O=C(Nc1ccccc1)N[C@H]1[C@H](O)[C@@H](Oc2ccccc2)[C@@H]2OC[C@H]1O2 -7.12% [at 43.1 µM]
CCOC(=O)Cn1c2c(c(=N)c3c1CCC3)CCCC2 -23.5%
COc1cc2c(cc1CNc1ncncn1)CCC2 39.6%
Cc1noc(C(C)N(C)C(=O)c2cc(COc3ccccc3F)[nH]n2)n1 (stereo not given) 47.1%
CCCCCNC(=O)C1CCC(Cn2c(=O)c3sccc3n(CC(=O)N3CCCC3)c2=O)CC1 (stereo not given) 7.01%
Cc1c(C(=O)N2CCN(c3ccccn3)CC2)oc2ccccc12 24.9%
COc1ccc(N2C(N)=NC(N)=NC23CCCC3)cc1 -11.4%
CC1CCN(S(=O)(=O)c2ccc(NC(=O)c3ccco3)cc2)CC1 4.42%
CN(C)c1cc(=O)c2ccnc(N3CCN(c4ccccn4)CC3)c2o1 12.8% [at 43.1 µM]
CN(C)Cc1cc(CC2(NCc3ccc(C#N)cc3)COC2)no1 20.6% [at 43.1 µM]
CCOc1ccc(-c2cc3c(=O)n(CCNC(=O)c4ccc(OC)c(F)c4)ccn3n2)cc1 -12.6%
COc1ccccc1CNC(=O)c1cc2c(s1)CCN(C(=O)c1ccc(C)cc1)C2 -15.5%
COc1ccc(C(=O)N2CCC(Cc3nc(-c4cccnc4)n[nH]3)C2)cc1F (stereo not given) 18.9%
CC(C)(C)CN[C@H]1C[C@@H](Cc2cc(CN3CCOCC3)on2)C1(C)C 3.76% [at 43.1 µM]
O=C(Nc1cccc(C(F)(F)F)c1)c1nc2c(o1)CCN(Cc1cccc(F)c1)CC2 13.4% [at 43.1 µM]
CC(=O)Nc1ccc(CN2CCn3c(nn(-c4ccc(Cl)cc4)c3=O)C2)cc1 14.2%
O=C(NCc1ccccc1F)C1CCN(C(=O)c2ncn3c2COC(c2ccc(F)cc2)C3)CC1 (stereo not given) 14.3%
COc1ccc(CCNC(=O)c2cc3c(=O)n4cccc(C)c4nc3n(CC3CCCO3)c2=N)cc1 (stereo not given) 12.4%
COc1ccc(-n2nc(C3CCN(Cc4ccncc4)CC3)[nH]c2=O)cc1 10.1%
COC(=O)CNC(=O)N1CCCCC1c1nc(CCOc2cccc(C)c2)no1 (stereo not given) 17.4%
Cc1ccccc1C(=O)N1CCC2(CC1)NC(=O)N(c1ccc(F)cc1)N2 -26.7%
CCc1cc(CN(C)C(=O)c2cc(COc3ccccc3F)[nH]n2)on1 29.2%
Cc1csc2nc(COc3ccc(NC(=O)c4ccccc4F)cc3)cc(=O)n12 26.8%
NCCn1cc(C(=O)N2CCCC(c3[nH]ncc3Cc3ccccc3)C2)nn1 (stereo not given) 35.2%
Cc1ccc(-c2ccc(=O)n(CC(=O)Nc3ccc(C(C)C)cc3)n2)cc1 20.7%
CCn1nc(C)c(-c2cc(C(=O)NCCc3noc(-c4ccccc4)n3)no2)c1C -0.509%

Potency, active:
CC(C(=O)N1CCCC1)N1CCN(S(=O)(=O)c2ccc(C(C)(C)C)cc2)CC1 (stereo not given) 3.35 µM
COc1ccccc1CN1CCC(CNC(=O)c2cnn(-c3cccc(Cl)c3)c2C2CCN(C(=O)OC(C)(C)C)CC2)CC1 7.5 µM
C#CCN1c2ccccc2Sc2cccnc21 6.68 µM
c1ccc2c(c1)CNC1(CCN(Cc3cccc4ccccc34)CC1)CO2 7.5 µM
CC(C)c1ccc(CC(=O)N2CCCc3ncc(C(=O)Nc4cccnc4)cc32)cc1 0.863 µM
Cc1noc(C)c1S(=O)(=O)N1CCCN(Cc2ccncc2)C(c2ccccc2)CC(=O)NCC1 (stereo not given) 7.5 µM
OCc1cccc(-c2ccc3ncc(Nc4ccc(OCCN5CCCC5)cc4)n3n2)c1 3.44 µM
Cc1ccc(NC(=O)Cn2c(=O)n(-c3ccc(C)cc3)c(=O)c3ccc(C(=O)NCc4ccccc4Cl)cc32)cc1 5.31 µM
O=C(Nc1nc2ccccc2n1Cc1ccccc1)c1ccc(COc2ccccc2[N+](=O)[O-])o1 16.8 µM
Cc1[nH]n(-c2ccccc2)c(=O)c1/C=N/Nc1nncc(-c2ccccc2)n1 4.22 µM
CCn1cc(CN2CC(Oc3ccc(-c4noc(-c5ccncc5)n4)cc3)C2)cn1 13.3 µM
CCc1nc2c(c(-c3ccc(O)cc3)n1)CCN(Cc1ccc(OC)cc1)CC2 6.68 µM
CCOC(=O)C1(Cc2ccc(Cl)cc2)CCN(Cc2ccc(OC)cc2O)CC1 0.188 µM
Fc1ccc(N2CCN(Cc3cccn3-c3nnc(N4CCN(C5CCCCC5)CC4)s3)CC2)cc1 11.9 µM
COc1ccccc1N1CCN(C(=O)CSc2nc(-c3ccc(C(C)C)cc3)no2)CC1 0.376 µM
COCCN1Cc2ccc(NCC(C)C)nc2C(C)(C(=O)Nc2ccncc2)C1 (stereo not given) 21.7 µM
O=C(c1ccc2c(c1)OCO2)N1CCC2(CC1)COc1ccccc1CN2 5.31 µM
COc1ccccc1N1CCN(C(=O)c2ccc3c(c2)N(Cc2cc(C)ccc2C)C(=O)c2ccccc2S3(=O)=O)CC1 9.44 µM
CN1CCC2(C1)CN(Cc1ccccc1)c1ccc(C(=O)Nc3ccc(F)cc3)cc12 (stereo not given) 19.3 µM
CCN(C(=O)Cn1c(=O)n(Cc2ccc3c(c2)OCO3)c(=O)c2ccc(C(=O)NC3CCCCC3)cc21)c1cccc(C)c1 6.68 µM
COc1ccc(-c2oc3ccccc3c2C#Cc2cncn2C)cc1 1.06 µM
